Screens as filed in PubChem.
HTT ATP protect: protects HTT-Q103 PC12 cells, measured by ATP. PC12 HTT-Q103 induced, cytoprotection, ATP luminescence, 40 h. Potency, µM (highest dose often 56.4 µM), actives largely listed as activators. 230,000 compounds, 0.14% hits; active = well fitted curve in the direction sought with a large enough effect; inconclusive = small, poorly fitted or top-dose-only effect, or another doubt; inactive = no such curve, though single readings can be large; an effect the other way counts as inactive or inconclusive; note: nearly all actives have a fitted effect of over 45% in size
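Compounds added alongside 100 nM tebufenozide, which induces toxic Q103 huntingtin exon 1-GFP in stable PC12 cells; surviving cells quantified by luminescent ATP measurement. Medium: phenol red-free DMEM, 5% equine and 5% calf serum.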
HPGD inh: blocks human HPGD enzyme activity; P15428; purified HPGD, NADH fluorescence kinetic, PGE2 substrate; Potency, µM, actives largely listed as inhibitors; 150,000 compounds, 4.3% hits; AID 894
Target sequence (P15428 whole entry, looked up): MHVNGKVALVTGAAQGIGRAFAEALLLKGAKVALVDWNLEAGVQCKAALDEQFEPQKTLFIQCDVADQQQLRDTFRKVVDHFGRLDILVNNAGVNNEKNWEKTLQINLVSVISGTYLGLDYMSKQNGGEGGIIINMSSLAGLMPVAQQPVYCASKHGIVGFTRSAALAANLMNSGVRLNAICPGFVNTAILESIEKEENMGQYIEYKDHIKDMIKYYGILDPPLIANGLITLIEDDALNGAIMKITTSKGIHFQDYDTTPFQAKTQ
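20 nM HPGD preincubated 15 min at room temperature with compound in 50 mM Tris-HCl pH 8, 0.01% Tween 20. Started with 1 mM NAD+ and 30 uM prostaglandin E2; NADH fluorescence (360/450 nm) read 5 times over 30-s intervals, last minus first.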
JMJD2E inh: blocks human JMJD2E demethylase activity; B2RXH2; JMJD2E catalytic domain, FDH-coupled NADH fluorescence (FDH is formaldehyde dehydrogenase); Potency, µM (top dose mostly 57.1 µM), most hits filed as inhibitors; 230,000 compounds, 1.6% hits; AID 2147; note: nearly all actives have a fitted effect of over 50% in size
Target sequence (B2RXH2 1-337 limits assumed): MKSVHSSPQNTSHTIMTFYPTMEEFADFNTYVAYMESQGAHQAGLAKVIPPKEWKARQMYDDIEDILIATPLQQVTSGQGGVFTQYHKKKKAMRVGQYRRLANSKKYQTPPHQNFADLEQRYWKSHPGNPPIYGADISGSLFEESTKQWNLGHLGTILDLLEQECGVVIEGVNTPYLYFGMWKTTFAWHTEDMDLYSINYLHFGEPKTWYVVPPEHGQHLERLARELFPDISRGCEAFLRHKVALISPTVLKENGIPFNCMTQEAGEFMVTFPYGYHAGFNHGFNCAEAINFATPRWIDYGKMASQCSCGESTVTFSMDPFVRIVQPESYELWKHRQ
CBFb RUNX1 block: blocks binding between human CBF-beta and RUNX1 | Q01196+Q13951 | AlphaScreen CBFb-His/RUNX1-biotin binding, biochemical | Potency, µM (series often up to 59.8 µM), actives largely listed as inhibitors | 230,000 tested, under 10 active | AID 1477; active = well fitted curve in the direction sought with a large enough effect; inconclusive = small, poorly fitted or top-dose-only effect, or another doubt; inactive = no such curve, though single readings can be large; an effect the other way counts as inactive or inconclusive
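AlphaScreen binding: CBFb-His and RUNX1-biotin (30 nM each) preincubated 20 min, compound added for 15 min, then nickel and streptavidin beads for 90 min, all at room temperature. Disruption of the interaction by any mechanism counts as activity.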
ALDH1A1 block: blocks purified human ALDH1A1 activity; Potency, µM (top dose mostly 75.3 µM), most hits filed as inhibitors; AID 1030; Purified ALDH1A1, NADH fluorescence, propionaldehyde substrate; 220,000 compounds, 7.3% hits; P00352
HTT aggregate: mutant huntingtin aggregation inhibition. PC12 HttQ103-GFP aggregates, Acumen cytometry, 40 h. Potency, µM (titrated, usually from 46.1 µM), hits mostly inhibitors. 220,000 compounds, 1.1% hits. AID 1688; active = well fitted curve in the direction sought with a large enough effect; inconclusive = small, poorly fitted or top-dose-only effect, or another doubt; inactive = no such curve, though single readings can be large; an effect the other way counts as inactive or inconclusive; note: nearly all actives have a fitted effect of over 60% in size
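Compounds (qHTS titration) were added to PC12 cells expressing an ecdysone-driven HTT exon 1 Q103–GFP fusion after induction with 100 nM tebufenozide. Aggregate formation was measured as GFP objects in cell lysates.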
A number is an active result; n = inactive; u = inconclusive; x = no result given; [ ] = dose if it differs, or a comment. In the library only some 9.8% were active in any assay of this set; here they are far more common. Unless noted, calls come from the whole dose curve; as a rule, active = well fitted inhibition curve with a large enough effect (not every such curve was filed as active); inconclusive = small, poorly fitted or top-dose-only effect, or another doubt; inactive = no such curve, though single readings can be large or run the other way.

SMILES	HTT ATP protect	HPGD inh	JMJD2E inh	CBFb RUNX1 block	ALDH1A1 block	HTT aggregate
CCOc1ccc(NC(=O)CS(=O)CC(=O)NC2CCCc3ccccc32)cc1 (stereo unspecified)	n[10 µM]	n	n	n	6.3µM	n
CNc1ccc(Br)cc(C(=O)/C=C/c2ccc(Cl)cc2Cl)c1=O	n[10 µM]	x	u	u	u	n[9.22 µM]
CCOC(=O)c1cnn(-c2c(Cc3ccccc3)c(C)nc3c(-c4ccccc4)c(C)nn23)c1N	n	n	n	n	0.1µM	n
O=C(CSc1ccsc1[N+](=O)[O-])NCc1ccccc1	n[10 µM]	x	n	n	3.16µM	n[9.22 µM]
COC(=O)/C=c1/s/c(=C(/C#N)C(=O)N2CCCCC2)n(-c2ccccc2)c1=O	n[10 µM]	n	n	n	n	n
Cc1oc2nc(SCC(=O)N3CCCCC3)nc(N)c2c1C	n[10 µM]	1.4µM	n	n	u	n
O=C(CCC1CCCCC1)Nc1ccccc1-c1ccccc1	n	n	n	n	u	n
O=C1CCCc2[nH]nc(-c3cccnc3)c21	n	n	n	n	n	n
Cc1ccc(S(=O)(=O)Nc2cccc3ncccc23)s1	n	28µM	n	n	13µM	u
Cc1c(C=N)c(O)n(C)c(=O)c1C#N	n[10 µM]	x	u	n	x	n[9.22 µM]
CC1(C)CC(=O)c2sc(NC(=O)C3CC3)nc2C1	n	n	n	n	11µM	n
Cc1cc(C(=O)COC(=O)c2ccc3c(c2)NC(=O)CS3)c(C)n1CCc1ccc(Cl)cc1	n	x	n	n	n	n[9.22 µM]
CCCc1cc(C(=O)Nc2sc(C)c(CC)c2C#N)no1	n[10 µM]	n	n	u	28µM	n
O=C(COC(=O)COc1ccccc1)NCc1ccccc1	n	x	n	n	n	n
COc1ccc(/C=C/C(=O)NC(=S)Nc2ccc(S(=O)(=O)Nc3cc(OC)ncn3)cc2)cc1	n	x	n	n	28µM	n
CC(C)(C)c1ccc(OCCC(=O)NC2=NCCS2)cc1	n	n	n	n	n	n
O=C(NNC(=O)c1cccnc1)NC1CCCCC1	n	x	n	n	n	n
Cc1cc(C(=O)NCCC2=CCCCC2)ccc1[N+](=O)[O-]	n[10 µM]	x	u	n	25µM	n[9.22 µM]
CCOC(=O)C1CCCN(c2c(N3CCN(c4ccccn4)CC3)c(=O)c2=O)C1 (stereo unspecified)	n	n	n	n	n	n
CCN(C(=O)c1ccc2c(Cl)c3c(nc2c1)CCC3)c1ccc(C)c(C)c1	x	u	n	n[2.36 µM]	14µM	n
COc1cc(Cl)c(C)cc1NC(=O)c1ccc(NS(=O)(=O)c2ccc(F)c(F)c2)cc1	n[10 µM]	x	u	n	u	n
CC(C)CCn1c(SCCc2ccccc2)nc2c1c(=O)[nH]c(=O)n2C	n	u	n	n	6.31µM	n
FC(F)(F)c1cc(-c2ccco2)nc(-n2cnc3ccccc32)n1	n	u	n	n	n	n
COc1ccc(NC(=O)c2c([N+](=O)[O-])c(C(C)(C)C)nn2C)cc1	n[10 µM]	x	n	n	x	n[9.22 µM]
Cc1ccc(S(=O)(=O)Cn2nnnc2C(C)N2CCN(C(=O)c3ccco3)CC2)cc1 (stereo unspecified)	n	n	n	n	25.1µM	n
SMILES	HTT ATP protect	HPGD inh	JMJD2E inh	CBFb RUNX1 block	ALDH1A1 block	HTT aggregate
CCc1ccc(NC(=S)N(CCN(C)C)C(C)c2ccncc2)cc1 (stereo unspecified)	n	x	n	n	n	n
COc1ccc(NC(=O)CSc2nnc(Cc3cccn3C)n2-c2ccc(F)cc2)cc1OC	n[10 µM]	n	n	n	25µM	n
Cc1ccc(C)n1-c1ccc(-c2nnc3n2CCCCC3)s1	n	3.2µM	n	n	u	n
CC1(C)Cc2nc3sc4c(SCC(=O)O)ncnc4c3cc2CO1	n[10 µM]	x	n	n	x	n[9.22 µM]
COCCNC(=O)c1onc(CSc2ccc(F)cc2)c1C(=O)NCCOC	n[10 µM]	x	n	n	x	n[9.22 µM]
COc1ccc(C(=O)N2CCC(C(=O)c3c(C)cc(C)cc3C)CC2)cc1	n[10 µM]	x	n	n	22µM	n[9.22 µM]
O=C(Oc1ccc(C(=S)N2CCCCC2)cc1)c1ccccc1	n[10 µM]	x	n	n	11µM	n[9.22 µM]
CN(C)c1ccc(S(=O)(=O)c2ccc(Cl)cc2)cc1	n	u	u	n	u	n
O=C(O)CC/C(=C\c1ccc(N2CCCC2)c([N+](=O)[O-])c1)c1nc2ccccc2s1	n[10 µM]	x	n	u	1.3µM	n[9.22 µM]
CN(C)c1ccc(-c2nc(N(C)Cc3ccco3)c3ccccc3n2)cc1	n	u	u	x	u	x
C=CCNC1=C(Cl)C(=O)N(c2ccccc2Cl)C1=O	n	n	n	n	25µM	n
CC(=O)Nc1cc(C(C)(C)C)c(O)c(C(C)(C)C)c1	n	n	n	n	11µM	n
CC(C)C[C@H](NC(=O)c1[nH]cnc1C(=O)Nc1ccc(CNC(=O)OC(C)(C)C)cc1)C(=O)OC(C)(C)C	n[10 µM]	x	n	n	x	n[9.22 µM]
Cc1cccc(-n2c(C)cc(/C=N/n3cnnc3)c2C)c1	n	n	n	n	u	n
O=CC(=O)c1ccccc1	n	n	x	n	2.8µM	x
CCOc1ccccc1NC(=O)C(OC(=O)c1ccc(O)cc1)c1ccccc1 (stereo unspecified)	n[10 µM]	n	n	n	7.9µM	n
CC1=CC(c2ccccc2)n2nc(NS(=O)(=O)c3ccc(C)cc3)nc2N1 (stereo unspecified)	n	u	n	n	0.631µM	u
CCOc1ccc(CN2CCN(Cc3cn(CC)nc3C)CC2CCO)cc1 (stereo unspecified)	n[10 µM]	x	n	n	n	n[9.22 µM]
Cc1[nH][nH]c(=O)c1C(c1c(C)[nH][nH]c1=O)c1cn(Cc2ccccc2Cl)c2ccccc12	n[10 µM]	n	u	n	0.45µM	n
COc1cccc(NC(=O)CSc2nc3n[nH]c(C)c3c(=N)n2-c2cccc(OC)c2)c1	n	u	u	n	u	n
O=C(NCCC1=CCCCC1)c1ccc([N+](=O)[O-])cc1	n[10 µM]	n	n	n	n	n
CCOCCCNCc1cn(-c2ccc(F)cc2F)nc1-c1ccccc1C	n	x	n	n	n	n
CCn1c(SCC(=O)c2ccc(O)c(O)c2)nnc1-c1ccccc1	n[10 µM]	n	13µM	n	n	n
CC(C)CCNC(=O)C12CN(Cc3ccccc3)CC1C(c1ccc([N+](=O)[O-])cc1)=NO2 (stereo unspecified)	n[10 µM]	n	n	n	2.8µM	n
c1coc(-c2nnc3sc(-c4cccs4)nn23)c1	n	n	n	n	20µM	n
O=C(O)/C(=C\c1ccccc1)c1ccccc1	n[10 µM]	n	n	n	n[13.5 µM]	n[9.22 µM]
CCCNC(=S)N1CCN(C(c2ccccc2)c2ccccc2)CC1	n[10 µM]	n	n	n	u	n
CN1c2ccc(Cl)cc2C(=O)NC1c1ccc([N+](=O)[O-])s1 (stereo unspecified)	n[10 µM]	x	n	n	x	n[9.22 µM]
